Compounds with a hit are over-represented: about 12% of the library has one in this group of screens.
JMJD2A Tudor: blocks the human JMJD2A Tudor domain. AlphaScreen JMJD2A-Tudor / H3K4me3 peptide binding. Potency, µM (titrated, usually from 114 µM), for inactives: top-dose activity change, negative = inhibition, actives largely listed as inhibitors. 390,000 compounds, 4.4% hits. O75164; also: potency is read from the fitted curve at half-maximal effect; % is scaled to controls: 0 for no effect and ±100 for the full control effect; nearly all actives have a fitted effect of over 50% in size
HP1b binding inh: blocks HP1-beta chromodomain binding to methylated histone tails; P83916; AlphaScreen HP1-beta / biotin-H3K9me3 peptide binding; Potency, µM (titrated, usually from 114 µM), without a hit: at the top dose activity change, negative = inhibition, actives largely listed as inhibitors; 390,000 compounds, 0.56% hits; also: potency is read from the fitted curve at half-maximal effect; nearly all actives have a fitted effect of over 70% in size
Target sequence (P83916 whole entry, looked up): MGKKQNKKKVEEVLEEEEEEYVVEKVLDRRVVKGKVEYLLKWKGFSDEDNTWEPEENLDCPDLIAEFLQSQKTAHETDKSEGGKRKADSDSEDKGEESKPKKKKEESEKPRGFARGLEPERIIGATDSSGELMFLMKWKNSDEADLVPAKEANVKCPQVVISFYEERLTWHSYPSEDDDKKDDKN
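Compound inhibition of the preformed complex between 50 nM HP1-beta and 50 nM biotinylated H3K9me3 peptide was read by AlphaScreen. Buffer was PBS pH 7.4 with 0.01% Tween-20. Incubations ran 30 min at room temperature, with 10 ug/mL donor/acceptor beads.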
G9a inh: G9a (human) methyltransferase inhibition. Q96KQ7. G9a H3K9 monomethylation, AlphaScreen, 2 h. Potency, µM (series often up to 102 µM), inactives show at the highest dose activity, negative = inhibition, hits mostly inhibitors. 350,000 compounds, 8.8% hits. AID 504332; also: potency is read from the fitted curve at half-maximal effect; % is scaled to controls: 0 for no effect and ±100 for the full control effect; nearly all actives have a fitted effect of over 75% in size
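Step 1: enzyme (final 20 nM) with compound, 15 min RT. Step 2: substrate peptide 500 nM and SAM 20 uM, 2 h RT. Step 3: anti-H3K9me1 antibody and AlphaScreen beads, 10 min, then plate read.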
PI5P4Ka inh: PI5P4K alpha (human) kinase inhibition; max response, %; 330,000 compounds, 1.2% hits; P48426; AID 652105; PI5P4Kalpha enzyme, ADP-Glo luminescence, 60 min; hits give low values; active = max response of -50% or lower; inconclusive = between -30% and -50%; inactive = -30% or higher; also: value at the top dose of about 77 µM; % is scaled to controls: 0 for no effect and ±100 for the full control effect
Target sequence (P48426 whole entry, looked up): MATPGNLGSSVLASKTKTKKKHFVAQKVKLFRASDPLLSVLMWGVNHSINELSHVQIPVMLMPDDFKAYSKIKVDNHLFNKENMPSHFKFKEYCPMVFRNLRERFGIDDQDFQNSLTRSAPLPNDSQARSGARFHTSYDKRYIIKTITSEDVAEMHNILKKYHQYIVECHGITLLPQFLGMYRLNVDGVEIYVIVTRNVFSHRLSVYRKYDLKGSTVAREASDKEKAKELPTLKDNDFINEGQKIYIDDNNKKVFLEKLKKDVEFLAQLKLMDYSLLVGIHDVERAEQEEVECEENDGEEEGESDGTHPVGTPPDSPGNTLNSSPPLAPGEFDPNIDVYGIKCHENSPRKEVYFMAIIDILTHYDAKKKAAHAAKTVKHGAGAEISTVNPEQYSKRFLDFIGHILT
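ADP-Glo luminescence end-point read after a 60 min room-temperature kinase reaction of PI5P4Kalpha plus substrate, initiated with ATP at 5 microM final. Buffer: 0.038 M HEPES pH 7.4, EGTA, 0.1% CHAPS, 5% DMSO.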
PLK1 PBD block: blocks phosphopeptide binding to human PLK1 polo-box domain; P53350; Plk1 PBD binding of FITC phosphopeptide, fluorescence polarization; Potency, µM, inactives show max response, negative = inhibition, usual class: inhibitors; 360,000 compounds, 2.8% hits; also: potency is read from the fitted curve at half-maximal effect; series mostly up to about 57 µM; % is scaled to controls: 0 for no effect and ±100 for the full control effect; nearly all actives have a fitted effect of over 65% in size
BAZ2B block: inhibitors of human BAZ2B bromodomain; Q9UIF8; AlphaScreen BAZ2B-H3K14Ac peptide displacement; Potency, µM (series often up to 114 µM), for inactives: top-dose activity change, negative = inhibition, usual class: inhibitors; 360,000 compounds, 4.4% hits; also: potency is read from the fitted curve at half-maximal effect; % is scaled to controls: 0 for no effect and ±100 for the full control effect; nearly all actives have a fitted effect of over 60% in size
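Inhibition is scored as reduced AlphaScreen emission. The BAZ2B/b-H3(5-23)K14Ac complex (50 nM each) in PBS pH 7.4, 0.01% Tween-20 meets compound (up to 110 uM) for 30 min at RT before bead addition.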
The depositor's hits bear a star; ? = inconclusive; nt = not tested or not shown; [ ] = another dose, or the depositor's remark. Unless noted, calls follow the shape of the dose curve; as a rule, active = well fitted curve in the direction sought with a large enough effect; inconclusive = small, poorly fitted or top-dose-only effect, or another doubt; inactive = no such curve, though single readings can be large; an effect the other way counts as inactive or inconclusive.

SMILES | JMJD2A Tudor | HP1b binding inh | G9a inh | PI5P4Ka inh | PLK1 PBD block | BAZ2B block
Cc1ccc(-c2c(CN3CCN(c4cccc(C(F)(F)F)c4)CC3)csc2C)cc1 | -7.3% | 22.6% | -5.1%[59 µM] | nt | nt | -37.3%
CCC1OC(=O)C[C@@H](O)[C@H](C)[C@@H](OC2OC(C)CC(N(C)C)C2O)[C@@H](CC=O)C[C@@H](C)C(=O)/C=C/[C@]2(C)OC2C1C (stereo partly drawn) | nt | nt | -0.1%[12.7 µM] | nt | nt | nt
CCCCOc1ccc(C(=O)Nc2ccc3c(c2)N(C(C)=O)CCC3)cc1 | -7.3% | 18.3% | -0.9%[59 µM] | nt | nt | -7.9%
CCC(C)C(=O)Nc1nnc(CCc2ccccc2)s1 (stereo not drawn) | 70.8µM* | 4.1% | nt | -24.3 | 23.8µM* | 33.2%
COc1ccccc1CNc1ncnc2ccc(-c3ccc(C(=O)N(C)C)cc3)cc12 | nt | nt | -32.5%[0.501 µM] | nt | nt | nt
CCCCCCCCCCCCCCCCOP(=O)([O-])OCC[N+](C)(C)C | nt | nt | 1.6%[2.33 µM] | nt | nt | nt
COC(=O)c1cc(=O)nc2sc(-c3cccs3)nn12 | -12.6% | 30.2% | 1.7%[12.7 µM] | nt | -6.6% | 0.1%
COc1ccc(-c2nc3ccccc3c(=O)n2Cc2ccc(CNC(=O)CO)cc2)cc1COc1ccc(NC(C)=O)cc1 | 79.4µM* | nt | nt | nt | nt | nt
CC(=O)c1c(C)n(-c2ccccc2Br)c2ccc(O)cc12 | 1.4% | 7.0% | ? | -22.9 | 0.5% | 7.3%
CCOC(=O)Oc1c(OC)cc(C(=O)O[C@@H]2C[C@@H]3CN4CCc5c([nH]c6cc(OC)ccc56)[C@H]4C[C@@H]3[C@H](C(=O)OC)[C@H]2OC)cc1OC | ? | 10.8% | 8.91µM* | 3.7 | 20.1% | ?
Cc1cccc(-n2c(=O)c3c4c(sc3n3c(=S)[nH]nc23)CCC4)c1 | 17.8µM* | 27.7% | ? | -17.1 | -11.4% | -30.3%
Cc1nc(C)c(CCNC(=O)c2cccc(Cl)c2)s1 | 2.1% | 17.8% | 79.4µM* | -9.2 | -9.6% | 10.2%
CC(C)C(=O)Nc1ccc2nn(-c3ccc(F)cc3)nc2c1 | -6.1% | 36.8% | ? | -3.8 | -5.7% | 6.4%
Cc1[nH][nH]c(=O)c1C(c1ccc(N(C)C)c(Br)c1)c1c(C)[nH][nH]c1=O | ? | 8.5% | nt | -0.9 | 0.0% | -8.7%
Cc1cc(NC(=O)c2ccccc2)sc1C | -13.0%[11.4 µM] | 14.5% | 15.8µM* | -4.0 | ? | ?
O=C(NCCc1ccccc1Cl)c1ccc2c(=O)n(-c3ccccc3)c(=O)[nH]c2c1 | -19.1% | 11.7% | -7.7%[59 µM] | nt | nt | -3.5%
COc1ccc(N2CCN(C(=O)CCNC(=O)Cn3ccc4ccccc4c3=O)CC2)cc1 | -19.6% | 13.0% | ? | 1.5 | -9.6% | nt
O=C(CSc1nnc(CNC(=O)c2ccco2)o1)Nc1cccc(Cl)c1 | 0.0% | 31.8% | 4.6%[59 µM] | -1.2 | 0.8% | -11.5%
Cc1ccc(NS(=O)(=O)c2cccc(C(=O)NNC(=O)c3cccn3C)c2)c(C)c1 | ? | -5.8% | nt | -10.0 | -8.5% | 44.7µM*
CCN(CC)Cc1c(O)c(Cl)cc2c(C)cc(=O)oc12 | -33.3% | ? | ? | ? | -15.1% | 56.2µM*
Brc1cc2c(cc1C1OCCCO1)OCO2 | -2.1% | 30.9% | nt | -0.1 | -2.4% | nt
COC(=O)c1ccc(N2CCC(c3cc(-c4ccc(OC)cc4)n[nH]3)CC2)c([N+](=O)[O-])c1 | ? | -19.0% | 15.8µM* | nt | 0.5% | ?
COc1cccc(C(=O)N/N=C(\C)CC(=O)Nc2ccc(N(C)C)cc2)c1 | -27.7% | 17.6% | nt | 8.9 | -9.3% | 56.2µM*
COc1ccc(CN2C(=O)c3cccnc3C2=O)cc1S(=O)(=O)NC1CCCCC1 | 21.0% | 32.0% | 6.3% | 1.4 | 8.1% | 79.4µM*
O=C(OCc1ccccc1)/C(=C(\O)c1ccccc1Br)c1ccc(-c2ccccc2)cn1 | -7.9% | 79.6% | -4.3%[2.33 µM] | 3.4 | 1.0% | 56.2µM*
SMILES | JMJD2A Tudor | HP1b binding inh | G9a inh | PI5P4Ka inh | PLK1 PBD block | BAZ2B block
O=C(c1n[nH]c2c1CCCC2)n1ccnc1 | nt | nt | -16.9%[59 µM] | nt | nt | -1.8%
CCn1c(SCC(=O)Nc2ccc(N(C)C)cc2)nnc1-c1ccco1 | -6.3% | 24.7% | 39.8µM* | -2.1 | -6.6% | -36.0%
COc1ccc(CCNC(=O)CCn2c(=O)c3ccccc3n(CC(=O)Nc3cccc(C)c3)c2=O)cc1OC | 10.6% | 34.3% | 4.1%[59 µM] | nt | nt | 4.1%
COc1cc2c(cc1OC)CN(Cc1cccs1)CC2 | 3.16µM* | ? | ? | nt | -7.9% | -39.0%
CCOC(=O)c1[nH]c2ccc(F)cc2c1NC(=O)c1ccccc1C(=O)O | -13.1% | 51.7% | 14.1µM* | -0.4 | -9.1% | -11.9%
C=CCOc1ccccc1CN1CCC(Cc2ccccc2)CC1 | 3.16µM* | ? | nt | 0.7 | 4.8% | ?
Cc1ccccc1OCCNC(=S)Nc1ccccc1 | 0.8% | 42.8% | 61.0% | 7.4 | -6.0% | -4.1%
CCC(Cc1ccccc1)NC(=O)CN(C)S(=O)(=O)c1ccc2c(c1)c(=O)n(C)c(=O)n2C (stereo not drawn) | -7.8% | 34.7% | 44.7µM* | 9.2 | -10.5% | 9.4%
COc1ccccc1CNc1nc2nc(C)c(Cl)c(C)n2n1 | -6.9% | 25.6% | -20.8%[59 µM] | nt | nt | -4.3%
Cc1ccccc1CN1C(=O)c2ccccc2Sc2ccc(C(=O)OCc3ccco3)cc21 | -14.7% | 16.7%[57 µM] | -28.4%[59 µM] | nt | nt | -19.3%
C=C(C)[C@@H]1CC=C(CO)CC1 | -18.6% | 18.9% | nt | -0.4 | ? | nt
C=CCc1c(C)nc(SCc2ccccc2)[nH]c1=O | -7.2% | 22.4% | nt | 0.8 | -7.3% | ?

Compound activity deposited in PubChem by National Center for Advancing Translational Sciences (NCATS).
